PubChem BioAssay (Tox21)
Where “and” joins values, the source holds several entries; their conditions need not be identical. Identical values can stand only once. Results filed as inconclusive are left out. Entries that show only a call come without a potency. Calls of active or inactive are those of the source. Calls come from the whole dose curve.

Key:
[1] = target: Acetylcholinesterase (Homo sapiens) (UniProt P22303); assay: Acetylcholinesterase (AChE) small molecule antagonists: colormetric cell-based qHTS assay (AID 1347395); note: nearly all actives have a fitted effect of over 30% in size; note: potency is the fitted concentration of half-maximal effect
Outline: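 Quantitative HTS in attached SH-SY5Y cells: 30 min compound exposure, then 90 min with acetylthiocholine and DTNB at 37 C; colour from thiocholine reports AChE activity.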

[2] = target: Acetylcholinesterase (Homo sapiens) (UniProt P22303); assay: Acetylcholinesterase (AChE) small molecule antagonists: enzyme-based qHTS assay (AID 1347397); conditions: Potency: AChE enzyme activity inhibition; outcome: AChE enzyme activity inhibition; note: nearly all actives have a fitted effect of over 55% in size; note: potency is the fitted concentration of half-maximal effect
Outline: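 Compound or DMSO vehicle was pin-transferred onto recombinant human AChE (50 mU/mL as dispensed) and left 30 min at room temperature. Acetylthiocholine with DTNB then started the reaction, read colorimetrically 10 min later.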

[3] = target: Acetylcholinesterase (Homo sapiens) (UniProt P22303); assay: Acetylcholinesterase (AChE) small molecule antagonists: fluorescence cell-based qHTS assay (AID 1347398); conditions: Potency: AChE activity; outcome: AChE activity; note: nearly all actives have a fitted effect of over 50% in size; note: potency is the fitted concentration of half-maximal effect
Outline: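 Using neuroblastoma SH-SY5Y cells as the enzyme source, test chemicals are preincubated 30 min at 37 C; AChE-driven acetylthiocholine cleavage is then quantified by thiocholine-dependent Thiolite Green fluorescence after 40 min at room temperature.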

[4] = target: Acetylcholinesterase (Homo sapiens) (UniProt P22303); assay: Acetylcholinesterase (AChE) small molecule antagonists: enzyme-based qHTS assay with human liver microsomes (AID 1347399); conditions: Potency: qHTS inhibition; outcome: qHTS inhibition; note: nearly all actives have a fitted effect of over 60% in size
Outline: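 Recombinant human AChE (50 mU/mL in the enzyme mix) and human liver microsomes (0.25 mg/mL final) were preincubated with compound and NADPH (0.25 mg/mL final) for 30 min at 37 C. Acetylthiocholine/DTNB was then added; thiocholine was read colorimetrically after 10 min at room temperature.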

Chain of Acetylcholinesterase (Homo sapiens) (P22303 whole entry, looked up): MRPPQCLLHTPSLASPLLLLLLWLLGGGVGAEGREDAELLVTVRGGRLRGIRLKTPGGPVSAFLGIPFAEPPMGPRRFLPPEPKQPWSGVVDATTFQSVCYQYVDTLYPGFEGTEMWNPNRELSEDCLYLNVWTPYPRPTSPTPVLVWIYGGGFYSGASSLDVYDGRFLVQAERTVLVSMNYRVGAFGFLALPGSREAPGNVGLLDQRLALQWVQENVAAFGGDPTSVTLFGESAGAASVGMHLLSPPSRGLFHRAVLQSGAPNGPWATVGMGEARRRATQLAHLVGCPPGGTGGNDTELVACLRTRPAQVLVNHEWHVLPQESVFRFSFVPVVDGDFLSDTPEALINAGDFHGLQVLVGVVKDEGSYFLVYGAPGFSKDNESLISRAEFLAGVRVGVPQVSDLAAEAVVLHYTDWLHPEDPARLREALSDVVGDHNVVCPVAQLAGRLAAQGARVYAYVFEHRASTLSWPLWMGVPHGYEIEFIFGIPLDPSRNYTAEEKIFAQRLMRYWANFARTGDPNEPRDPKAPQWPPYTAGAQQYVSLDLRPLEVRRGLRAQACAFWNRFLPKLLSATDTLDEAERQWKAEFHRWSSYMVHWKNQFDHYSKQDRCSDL

| Structure (SMILES) | Potency [1] | Potency [2] | Potency [3] | Potency [4] |
| --- | --- | --- | --- | --- |
| CC(C)(O)c1coc(S(=O)(=O)NC(=O)Nc2c3c(cc4c2CCC4)CCC3)c1 | inactive | inactive | inactive | inactive |
| NC(=O)c1ccccc1N | inactive | inactive | inactive | inactive |
| CC(C)C(=O)OCc1cccc(OC(=O)[C@@H]2N3C(=O)[C@@H](NC(=O)Cc4ccccc4)[C@H]3SC2(C)C)c1 | inactive | inactive | inactive | inactive |
| CCCC(C)c1ccccc1O (stereo not given) | inactive | inactive | inactive | inactive |
| CC(C)CC(=O)CC(C)C | inactive | inactive | inactive | inactive |
| CC(=O)Nc1nnc(S(N)(=O)=O)s1 | inactive | inactive | inactive | inactive |
| CC(C)=NNC(N)=S | inactive | inactive | inactive | inactive |
| O=C(O)c1ccc(O)cc1O | inactive | inactive | inactive | inactive |
| CCCCCCCCCCCCCOS(=O)(=O)O | inactive | inactive | inactive | inactive |
| O=C(c1ccccc1)c1cccc(O)c1 | inactive | inactive | inactive | inactive |
| CC(=O)Nc1ccccc1 | inactive | inactive | inactive | inactive |
| O=C(Nc1ccccc1)OCC(CN1CCCCC1)OC(=O)Nc1ccccc1 (stereo not given) | inactive | inactive | inactive | inactive |
| Nc1nc(F)nc2c1ncn2[C@@H]1O[C@H](CO)[C@@H](O)[C@@H]1O | inactive | inactive | inactive | inactive |
| CCNc1nc(N)nc(Cl)n1 | inactive | inactive | inactive | inactive |
| Cc1ccc(-c2ccccc2C#N)cc1 | inactive | inactive | inactive | inactive |
| CCCCC(CC)COP(=O)(OCC(CC)CCCC)OCC(CC)CCCC (stereo not given) | inactive | inactive | inactive | inactive |
| CSc1ccc(Cl)cc1 | inactive | inactive | inactive | inactive |
| CCC(=O)OC(=O)CC | inactive | inactive | inactive | inactive |
| CC(C=O)Cc1ccc(C(C)C)cc1 (stereo not given) | inactive | inactive | inactive | inactive |
| CC(=O)OC(C)OC(=O)C(C)c1ccc(-c2ccccc2)c(F)c1 (stereo not given) | inactive | inactive | inactive | inactive |

| Structure (SMILES) | Potency [1] | Potency [2] | Potency [3] | Potency [4] |
| --- | --- | --- | --- | --- |
| Cc1ccc2ncccc2c1 | inactive | inactive | inactive | inactive |
| CC(=O)Nc1ccc(N=Nc2cc(C)ccc2O)cc1 | inactive | 22.4 µM (active) | inactive | inactive |
| CN1C(=O)N(C)C(O)C1O (stereo not given) | inactive | inactive | inactive | inactive |
| c1c[nH]cn1 | inactive | inactive | inactive | inactive |
| CC(C)=CCC1C(=O)N(c2ccccc2)N(c2ccccc2)C1=O | inactive | inactive | inactive | inactive |
| Cc1cccc(Oc2ccccc2)c1 | inactive | inactive | inactive | inactive |
| NCCCCCCN | inactive | inactive | inactive | inactive |
| C1CCCNCC1 | inactive | inactive | inactive | inactive |
| CN(C)Cc1cc(C(C)(C)C)c(O)c(C(C)(C)C)c1 | inactive | inactive | inactive | inactive |
| NC(CO)C(=O)NNCc1ccc(O)c(O)c1O (stereo not given) | inactive | inactive | inactive | inactive |
| C[Si]1(C)O[Si](C)(C)O[Si](C)(C)O[Si](C)(C)O1 | inactive | inactive | inactive | inactive |
| Cc1cc(OCCOCC[N+](C)(C)Cc2ccccc2)ccc1C(C)(C)CC(C)(C)C | 39.7 µM (active) and 17.4 µM (active) | 56.1 µM (active) and 30.9 µM (active) | 14.1 µM (active) and 8.71 µM (active) | inactive |
| CC1(C)O[C@@H]2C[C@H]3[C@@H]4CCC5=CC(=O)C=C[C@]5(C)[C@H]4[C@@H](O)C[C@]3(C)[C@]2(C(=O)CO)O1 | inactive | inactive | inactive | inactive |
| CCCCCCCCCCCCCC[n+]1ccccc1 | 31.7 µM (active) | 56.4 µM (active) | 20 µM (active) | inactive |
| c1ccc(Oc2ccccc2)cc1 | inactive | inactive | inactive | inactive |
| O=C(O)[C@@H](O)[C@H](O)[C@H](O)[C@@H](O)C(=O)O | inactive | inactive | inactive | inactive |
| Cc1ccc(Br)cc1 | inactive | inactive | inactive | inactive |
| Cc1cc(C)c(O)c(C)c1 | inactive | inactive | inactive | inactive |
| C=C(C)C(=O)OCCOP(=O)(O)O | inactive | inactive | inactive | inactive |
| CCCCCCCCOc1ccccc1C(=O)Nc1ccc(C(=O)OCC[N+](C)(CC)CC)cc1 | 24.5 µM (active) | 38.9 µM (active) | 12.3 µM (active) | inactive |

| Structure (SMILES) | Potency [1] | Potency [2] | Potency [3] | Potency [4] |
| --- | --- | --- | --- | --- |
| CCCCOCC(C)O (stereo not given) | inactive | inactive | inactive | inactive |
| CCC(=O)OC | inactive | inactive | inactive | inactive |
| CC[C@H](C)COC(=O)/C=C/c1ccc(N=Cc2ccc(OC)cc2)cc1 | inactive | inactive | inactive | inactive |
| OCC(O)CS (stereo not given) | inactive | inactive | inactive | inactive |
| CCCCCCCCCCCCCCCC[N+](C)(C)CC | inactive | 71.2 µM (active) | 63.5 µM (active) and 38.9 µM (active) | inactive |
| Nc1cccc(O)c1 | inactive | inactive | inactive | inactive |
| CC(=O)CCCCn1c(=O)c2c(ncn2C)n(C)c1=O | inactive | inactive | inactive | inactive |
| N[C@H]1CN(c2c(F)cc3c(=O)c(C(=O)O)cn(C4C[C@H]4F)c3c2Cl)CC12CC2 (stereo not given in full) | inactive | inactive | inactive | inactive |
| OCC(O)[C@@H](O)[C@H](O)[C@H](O)CO[C@H]1O[C@H](CO)[C@@H](O)[C@H](O)[C@H]1O (stereo not given in full) | inactive | inactive | inactive | inactive |
| Cc1ccc(C(=O)O)cc1[N+](=O)[O-] | inactive | inactive | inactive | inactive |
| O=C(NCN1CCOCC1)c1cnccn1 | inactive | inactive | inactive | inactive |
| CCCCCCCCCC | inactive | inactive | inactive | inactive |
| CC(C)OC(=O)C(C(=O)OC(C)C)=C1SC=CS1 | inactive | inactive | inactive | inactive |
| COC(=O)c1cccc(C(=O)OC)c1 | inactive | inactive | inactive | inactive |
| c1ccc(SSc2ccccc2)cc1 | inactive | inactive | inactive | inactive |
| COC(=O)CC(C)CCC=C(C)C (stereo not given) | inactive | inactive | inactive | inactive |
| CCCCCC[C@@H](CCC)C(=O)O | inactive | inactive | inactive | inactive |
| Cc1cn([C@H]2C=C[C@@H](CO)O2)c(=O)[nH]c1=O | inactive | inactive | inactive | inactive |
| O=C(O)CCCl | inactive | inactive | inactive | inactive |
| C=C[Si](OC)(OC)OC | inactive | inactive | inactive | inactive |
